Measurements reported in PubChem BioAssay (NCI).
The panel holds about 83,000 compounds, 20% with a hit somewhere; the sample as a whole holds those more often.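 96-well plates, one dose, 48 hours. Percent growth reported; active if below 10.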 Unmarked numbers belong to inactive results. Activity calls are given as the source filed them.

Assays:
Assay in all cases: NCI-60 one-dose screen, 48 h (100 = growth as untreated, 0 = no growth, -100 = all killed)
Conditions in all cases: 10 µM unless noted
NCI-H23 lung = tested on: NCI-H23 lung
NCI-H226 lung = tested on: NCI-H226 lung
NCI-H322M lung = tested on: NCI-H322M lung
HOP-62 NSCLC = tested on: HOP-62 NSCLC
NCI-H460 lung = tested on: NCI-H460 lung
HOP-92 NSCLC = tested on: HOP-92 NSCLC
NCI-H522 lung = tested on: NCI-H522 lung
A549/ATCC NSCLC = tested on: A549/ATCC NSCLC
786-0 renal = tested on: 786-0 renal
COLO 205 colon = tested on: COLO 205 colon

Row | Compound | growth (NCI-H23 lung) | growth (NCI-H226 lung) [%] | growth (NCI-H322M lung) [%] | growth (HOP-62 NSCLC) [%] | growth (NCI-H460 lung) | growth (HOP-92 NSCLC) | growth (NCI-H522 lung) | growth (A549/ATCC NSCLC) | growth (786-0 renal) | growth (COLO 205 colon)
1 | Cc1ccc(/C=C/c2nn3c(-c4ccco4)nnc3s2)cc1 | 104% | 100 | 94 | 114 | 99.9% | 107% | 94.4% | 97.8% | 88.4% | 102%
2 | CCOC(=O)c1c(NCC(=O)Nc2cccc(Cl)c2)sc2c1CCCC2 | 66.5% | 69.8 | 91.4 | 78.6 | 92.5% | 96.3% | 65.9% | 101% | 106% | 101%
3 | Oc1ccc(CSc2nnc(-c3ccc(Br)cc3)o2)c2cccnc12 | 38.3% | 61.5 | 35.7 | 21.9 | 10.8% | 5.88% (active) | 29.4% | 29.8% | 39.9% | 100%
4 | CC(C)(C)CC(C)(C)n1nnnc1C(Nc1ccccc1)c1cc2cccc3ccc4cccc1c4c32 (stereo not given) | 82.3% | 84 | 91.5 | 86.1 | 81.7% | 49.7% | 72% | 78.5% | 88.4% | 96.4%
5 | CN(C)c1ncc(/C=C2\SC(=S)N(Cc3ccccc3Cl)C2=O)s1 | 80.4% | 83.8 | 80.5 | 88.5 | 29.1% | 94.7% | 77.9% | 63.9% | 67.3% | 91.8%
6 | C/C(Cc1ccc(Cl)cc1)=C(/c1ccccc1)c1ccc(OCCN)cc1 | 98.2% | 91.4 | 99.8 | 108 | 104% | 91.6% | 96.1% | 99.1% | 106% | 103%
7 | COc1cc(/C=N/n2cnc3oc(-c4ccccc4)cc3c2=N)cc(CN2CCCC2)c1O | 103% | 90.5 | 96.7 | 85.5 | -58.6% (active) | 77.9% | 96.4% | 64.7% | -81% (active) | 11.8%
8 | COc1ccc2oc3c4[nH]c5ccccc5c4c4c(c3c2c1)C(=O)N(O)C4=O | 91.8% | 93.8 | 108 | 102 | 99.5% | 81% | 99.3% | 108% | 101% | 111%
9 | COC1=C(c2ccccc2)C(=O)C(OC)=C(c2ccccc2)C1=O | 100% | 95.5 | 106 | 89.9 | 106% | 97.6% | 83.8% | 74.3% | 99.2% | 108%
10 | Oc1ccc(-c2nnc(SCc3ccc(O)c4ncccc34)n2-c2ccccc2)cc1 | 19.3% | 15.4 | 19.2 | 19.3 | 3.78% (active) | 4.59% (active) | -4.72% (active) | 6.81% (active) | 19.1% | 28.2%
11 | CCN1C/C(=N\S(=O)(=O)c2ccccc2)N(CC)C1=S | 94.1% | 101 | 101 | 105 | 108% | 139% | 94.3% | 98.5% | 96.6% | 107%
12 | CS(=O)c1nccc(-c2c(-c3ccc(F)c(OCCc4ccc(F)cc4)c3)nc3sccn23)n1 (stereo not given) | 7.95% (active) | 111 | 65.4 | 99.7 | 59.1% | 47.1% | -61.7% (active) | 101% | 95.3% | 102%
13 | C/C(=C(/c1ccc(O)cc1)c1ccc(OCCN(C)C)cc1)c1ccc(Cl)cc1 | 56.8% | 89.4 | 48 | 67.4 | 15% | 32.5% | 57.8% | 56.4% | 50.2% | -88.7% (active)
14 | COc1ccc([C@H]2[C@H](O)C(=O)N2c2cc(OC)c(OC)c(OC)c2)cc1Cl | 29.9% | 21.6 | 49.1 | 23.1 | 1.57% (active) | -6.45% (active) | -39.7% (active) | 19.1% | 22.1% | -79.3% (active)
15 | C=C(C)[C@@H]1CC[C@]2(COS(C)(=O)=O)CC[C@]3(C)[C@H](CC[C@@H]4[C@@]5(C)CCCNC(C)(C)[C@@H]5CC[C@]43C)[C@@H]12 | 82% | 86.5 | 94.7 | 101 | 13.5% | 76.4% | 85.4% | 54.2% | 91.5% | 0.735% (active)
16 | O=C(NNc1nc2cc(F)c(F)cc2n2cccc12)c1ncccn1 | 20.3% | 14 | 28.7 | 19.9 | 10.6% | 68.1% | 13.7% | 21.1% | 8.17% (active) | 20.5%
17 | O=C(NCCCNc1cc(-c2cn(-c3ccccc3)nc2-c2cccc(O)c2)ccn1)Nc1cc(C(F)(F)F)cc(C(F)(F)F)c1 | 83.2% | 79.6 | 90.3 | 78.2 | 61.3% | 52% | 89.5% | 67.1% | 63.2% | 80.4%
18 | CCN1C(=O)N(CC)C2SC(N/N=C/C=C/c3ccccc3OC)=NC21 (stereo not given) | 30.4% | 54.9 | 44.8 | 47.3 | 2.9% (active) | 39.1% | 1.31% (active) | 27.1% | 23.8% | 7.22% (active)
19 | Cc1ccc(/C=C/CC(=O)Nc2ccc(C(=O)Nc3ccc(F)cc3N)cc2)cn1 | 68.6% | 68.6 | 74.4 | 59.1 | 72.1% | 22.6% | 30.4% | 69.2% | 75.6% | 49.4%
20 | CS(=O)(=O)c1ccc2c(c1)c1c(n2Cc2ccc(Cl)cc2)CCCC1 | 73.5% | 80.1 | 87.7 | 75.8 | 71.6% | 65.7% | 13.7% | 64.5% | 83.5% | 83.3%
21 | O=C1c2c(c3c4cc(Br)ccc4[nH]c3c3ccc4ccccc4c23)C(=O)N1CCN1CCCCC1 | 37.8% | 69.2 | 78 | 33.8 | -67.7% (active) | 51.3% | 68% | 7.63% (active) | -84.2% (active) | 61.7%
22 | CC(C)N=C(N/C(N)=N/c1nc2ccccc2s1)NC(C)C | 47.5% | 67.2 | 62.2 | 55.4 | 48.8% | 30.8% | 85.1% | 69.3% | 58.5% | 55.6%
23 | O=C(CN1C(=O)CSC1=O)Nc1ccc(C(=O)/C=C/c2cc3ccccc3nc2Cl)cc1 | 68.4% | 89.1 | 96.1 | 97.5 | 85.7% | 94.4% | 66.9% | 78.2% | 73.3% | 111%
24 | COc1ccc(CCN2C(=O)/C(=C/c3nc(CO)cs3)SC2=S)cc1 | 86.7% | 101 | 95.7 | 82.8 | 102% | 27.7% | 35.9% | 95.3% | 27.9% | 102%
25 | O=C(NCCCCCCNC(=O)c1c2c(nc3ccccc13)-c1cccnc1SC2)c1c2c(nc3ccccc13)-c1cccnc1SC2 | 63.1% | 82.6 | 71.9 | 43.9 | 75% | 50.8% | 95.7% | 70.6% | 76.5% | 28.8%
